Cycloheximide cs: affects cycloheximide protein synthesis inhibition readout, counter-screen; cell reporter, cycloheximide protein synthesis inhibition counterscreen; max response, %; 12% of 300,000 active; in the data active = max response mostly above about 13%, no sharp cut-off; inactive = mostly below about 14%; note: read at 38.3 µM for the half of the compounds with a filed dose; 0% is about no effect
AMA1-RON2 inh: AMA1-RON2 (P. falciparum) interaction inhibition. Potency, µM (series often up to 58.2 µM), for the others: top-dose activity change, negative = inhibition, hits mostly inhibitors. AlphaScreen AMA1-biotinylated RON2 peptide binding. 0.2% of 360,000 active; active = well fitted inhibition curve with a large enough effect; inconclusive = small, poorly fitted or top-dose-only effect; inactive = no such curve, though single readings can be large or run the other way;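 note: potency is the fitted concentration of half-maximal effect; 0% = vehicle wells and -100% = peptide control; nearly all actives have a fitted effect of over 45% in size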
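AMA1 (3D7) with his tag at 25 nM final met compounds first, then biotinylated RON2 peptide at 25 nM; detection used donor plus acceptor beads, 10 µg/mL apiece, read by AlphaScreen after 30 min at room temperature.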
Shiga inhibitor: Shiga toxin inhibition; inhibition, % at 38.7 µM; 9.2% of 290,000 active; AID 2315; Vero cells, Shiga toxin protein synthesis inhibition reporter; in the data active = inhibition mostly above about 28%, no sharp cut-off; inactive = mostly below about 43%; note: 0% is about no effect
Lassa entry inh: blocks Lassa virus binding to or entry into cells; Lassa virus pseudotype entry inhibition, cell reporter; Potency, µM (titrated, usually from 37.9 µM), inactives show at the highest dose activity change, negative = inhibition, most hits filed as inhibitors; 1.2% of 300,000 active; calls by dose curve; tested in HEK293 cells; note: potency is the fitted concentration of half-maximal effect; % is set by controls: 0 for no effect and ±100 for the full control effect; nearly all actives have a fitted effect of over 50% in size
MARV entry inh: Marburg virus entry inhibition. Marburg virus pseudotyped entry inhibition, cell reporter. 1.8% of 300,000 active. Potency, µM (top dose mostly 37.8 µM), for the others: top-dose activity change, negative = inhibition, hits mostly inhibitors; calls by dose curve; tested in HEK293 cells; note: potency is the fitted concentration of half-maximal effect; % is set by controls: 0 for no effect and ±100 for the full control effect
An asterisk follows results filed as active; ? = inconclusive; · = no result given; [ ] = dose if it differs, or a comment. This is one part of a sample in which hits are shown more often than they occur.

SMILES	Cycloheximide cs	AMA1-RON2 inh	Shiga inhibitor	Lassa entry inh	MARV entry inh
CC(C)Oc1ccc(C(=O)NC2CCCCC2)cc1	47*	29%	65	-20%	-2%
CCS(=O)(=O)N1CCc2cc(C(=O)Nc3ccc(OC)c(Cl)c3)ccc21	·	·	·	0%[46.1 µM]	?
CCOc1ccc(C(=O)NC2CCN(C(=O)Nc3ccc(F)cc3)CC2)cc1	-13	2%	-8	-3%	1%[46.1 µM]
Cc1ccccc1C(=O)O/N=C(\N)c1ccc([N+](=O)[O-])cc1	32*	11%	·	0%[46.1 µM]	?
O=C(CSc1ccccc1)N1CCC2(CC1)OCCO2	36*	-8%	54*	1%	17%
CCCCOc1ccc(CSCCN)cc1Cl	23*	-6%	73*	·	·
O=C(NCc1ccccn1)C(=O)Nc1cc2c3c(c1)CC(=O)N3CCC2	·	30%	·	-1%	4%
CC(=NCCc1c[nH]c2ccccc12)c1c(O)n(Cc2ccccc2)c(=O)[nH]c1=O	1	-13%	-11	11µM*	?
Cc1[nH]n(-c2ccccc2)c(=O)c1N=Nc1ccc2c(c1)OCO2	32*	3%	115*	3%[46.1 µM]	?
COc1ccc(/C=N/n2c(N)nc(-c3ccccc3)c2-c2ccccc2)cc1	31*	-6%	86*	?	?
COc1ccc(OC)c(C2C=C(C34CC5CC(CC(C5)C3)C4)NC(=S)N2)c1 (stereo not given)	0	-20%	-7	?	7.1µM*
C#CCCCON=C1C[C@@H](O)[C@H](O)[C@H]2[C@@H]3C(=O)N(c4ccc(F)cc4F)C(=O)[C@@H]3CC[C@H]12	·	·	·	·	-6%[14.2 µM]
Cc1ccc(OCc2ccc(C(=O)NCc3cccnc3)cc2)cc1C	33*	-2%	52*	7.9µM*	8.9µM*
COc1ccc(C(=O)N/N=C2\CCc3ccccc32)cc1OC	30*	48%	34	-16%[46.1 µM]	?
CC1(C)S[C@@H]2C(C(=O)OCc3ccccc3)NC(=O)N2C1C(=O)OCc1ccccc1 (stereo not given in full)	·	11%	·	·	·
O=C(Cn1c(=O)n(-c2ccccc2)c(=O)c2sc3ccccc3c21)NC1CCCC1	·	·	·	30%[46.1 µM]	14%[46.1 µM]
O=C(Nc1ccc(N2CCOCC2)cc1)c1nc2ccccc2s1	54*	8%	91*	-8%[46.1 µM]	?
Oc1cccc(/C=C/c2ccc3cccc(O)c3n2)c1	37*	72%	128*	?	?
CN(C)/N=C/c1ccc(N2CCOCC2)cc1	23*	-2%	45	-9%[46.1 µM]	?
COc1ccc(OCc2nc(N)nc(Nc3ccc(C)cc3)n2)cc1	15*	-1%	17	10%	?
COc1ccc(NC(=O)Cn2cc(C(=O)c3ccccc3OC)c(=O)c3ccc(C)nc32)cc1OC	·	·	·	27%[46.1 µM]	·
Cc1ccc(C2Nc3ccc4ccccc4c3C3=C2C(=O)CC(C)(C)C3)o1 (stereo not given)	13*	-4%	29	?	?
Cc1ccc(OCc2nc(C#N)c(NCCc3ccccc3)o2)cc1	·	·	·	18%[46.1 µM]	28%[46.1 µM]
COc1ccc(OC)c(CNc2ccc3c(c2)CCC3)c1	43*	-7%	66*	-12%[46.1 µM]	1%[46.1 µM]
Cc1cc(C)n2nc(C(=O)N/N=C/c3cccs3)nc2n1	8	0%	17	9%[46.1 µM]	19%[46.1 µM]
SMILES	Cycloheximide cs	AMA1-RON2 inh	Shiga inhibitor	Lassa entry inh	MARV entry inh
CCC(C(=O)Nc1ccc(C(C)=O)cc1)n1c(C)c2cnn(-c3ccccc3)c(=O)c2c1C (stereo not given)	·	·	·	-1%[46.1 µM]	-8%[46.1 µM]
COc1ccccc1-n1c(SCC(=O)Nc2ccc(NC(C)=O)cc2)nc2c([nH]c3ccccc32)c1=O	4	-16%	11	-19%	-16%
O=C(NC1=NCCS1)c1cc2ccccc2o1	18*	-2%	17	?	?
O=C(c1ccc2nc(-c3ccco3)c(-c3ccco3)nc2c1)N1CCN(c2ccccc2)CC1	-2	-24%	18	-22%	16µM*
COC(=O)[C@]12C(=O)C(C)=C(O)[C@@]1(C)C(C)=CC1[C@@]34CC[C@@H](OC(C)=O)C(C)(C)C3C(C[C@]12C)OC4=O (stereo not given in full)	-3	9%	-6	·	·
Cc1ccc2c(COC(=O)c3ccccc3Br)cc(=O)oc2c1	34*	11%	98*	-15%[46.1 µM]	?
N#Cc1nc(-c2cccs2)oc1NCc1ccccc1	24*	-8%	29	18%	6%[46.1 µM]
COc1ccc(OC)c(S(=O)(=O)N2CCC(c3ccncc3)CC2)c1	·	·	·	9%[46.1 µM]	·
CCOc1ccc(C(=O)Nc2cccc([N+](=O)[O-])c2)cc1Br	20*	1%	16	19%	?
Cc1ccc2nc(SCc3ccc([N+](=O)[O-])cc3)[nH]c2c1	40*	-3%	73*	6%	-21%

Source: PubChem BioAssay
